Assay results published in ChEMBL document CHEMBL3988442, “University of Dundee, Small-Polar-MMV Screening Library” (2021).
About 440 (0.52%) of roughly 85,000 compounds showed an effect of 50% or more. The list comes from a sample in which strong results are over-represented; it also holds similar structures and randomly drawn compounds.

Test: In vitro enzyme assay to detect hydrolysis of chlorophenol red-beta-D-[…] directly proportional to the number of Toxoplasma stably expressing beta-galactosidase
Assay type: functional, organism-based, Toxoplasma gondii
Parameters: scale not given: in the data most compounds retested in dose-response had high values

| SMILES | Percent Effect (50 µM) [%] | Percent Effect (10 µM) [%] |
| --- | --- | --- |
| Nc1ncc2c(n1)CN(C1CCCC1)C2=O |  | 17.83 |
| CC(C)C(=O)N1CC[C@H]2N(C)CC[C@@]2(C(=O)Nc2ccccc2)CC1 |  | -18.9 |
| COc1cccc2c1OCC(CNS(C)(=O)=O)C2 (stereo not given) | 14.05 |  |
| NCc1cccc(OCC(F)F)c1 | -2.735 |  |
| NCc1ccc(CO)cc1 | 0.7244 |  |
| CN1C(=O)c2ccc(C(=O)N(Cc3cnn(C)c3)C3CC3)cc2C1=O |  | -5.009 |
| CNc1cccnc1N(C)C | 57.74 |  |
| Oc1cc(CCC2CCCCN2)cc(-c2ccncc2)c1 (stereo not given) |  | -0.7663 |
| CNCC(=O)Nc1cc(F)cc(F)c1 | 12.71 |  |
| CC(C)CNc1nc(C(=O)/N=c2\[nH]nc(C(C)(C)C)s2)cs1 |  | 0.3064 |
| Cn1nc2c(cc1=O)CN(c1ncnc3ccsc13)CC2 |  | 82.27 |
| CN(C)C(=O)NCCNc1cccc(Br)c1 | -13.02 |  |
| COC(=O)c1ccc(NCC(=O)N2CCCCC2)cc1 | -5.615 |  |
| Cc1ccc(-c2[nH]c3ccccc3c2C(=O)O)c(C)c1 |  | -0.6823 |
| OC1CN(Cc2ccc(OCc3ccccn3)cc2)C1 | -10.4 |  |
| COc1cccc2ccc(CN3CC[C@@H](O)C3)nc12 | 11.26 |  |
| COc1ccc(NC(=O)c2ccc(Br)cn2)cc1CO | -27.31 |  |
| O=C(NCCc1ccccc1F)C1CCNCC1 | -5.827 |  |
| CN(C)c1nc(N)nc(CN2CCCC2c2cccs2)n1 (stereo not given) |  | 12.16 |
| COCc1nnc(-c2ccc3c(c2)OCO3)o1 | 23.78 |  |
| Cc1[nH]c2ccccc2c1-c1ccnc(N[C@H](CO)CC(C)C)n1 |  | 53.1 |
| Cc1cc(=O)n(CC(=O)Nc2ccc(Cl)cc2)nc1C |  | 3.812 |
| CC(Nc1cccc2c1OCCO2)C(=O)Nc1ccc(S(N)(=O)=O)cc1 (stereo not given) |  | 5.712 |
| CCc1ccc(C(=O)N2CCN(CCS(C)(=O)=O)CC2)o1 |  | -13.13 |
| CCc1cc(=O)[nH]c(-c2ccc(NCCc3ccc(O)cc3)nc2)n1 |  | 56.82 |

| SMILES | Percent Effect (50 µM) [%] | Percent Effect (10 µM) [%] |
| --- | --- | --- |
| CCCOc1ccc2ccccc2c1CN1CC[C@@]2(O)CCNC[C@H]2C1 |  | 3.549 |
| CN(C)CCNCC1CCOC(C)(C)C1 (stereo not given) |  | 12.77 |
| CNC(=O)NC(=O)CCN1CCCCC1 | -8.963 |  |
| CCN(CCNS(=O)(=O)C1CCOCC1)C(=O)OC(C)(C)C |  | 6.938 |
| Cc1cs/c(=N/C(=O)c2csc(NCC(C)C)n2)[nH]1 |  | 19.16 |
| Cc1cncc(C(=O)Nc2sc(C)cc2C(N)=O)c1 | 2.925 |  |
| O=C(c1cnn(-c2ccccc2)c1)N1CCCCC1 | -4.798 |  |
| Cc1cnc(NCC(O)CN2CCCCC2)nc1 (stereo not given) | -5.965 |  |
| Cn1cccc1C(=O)N1C[C@@H](OCc2ccncc2)[C@@H]2OCCC[C@@H]21.O=C(O)C(F)(F)F |  | 96.07 |
| O=C(O)C(F)(F)F.O=S(=O)(C1CC1)N1CCOCC2(CCN(c3ccccn3)C2)C1 (stereo not given) |  | -7.77 |
| Cc1c(Cl)cccc1NC(=O)CSc1nnc[nH]1 | -6.056 |  |
| COc1c(C)cnc(CNC(=O)NC2CC2)c1C | 8.679 |  |
| Cc1oc(-c2ccoc2)nc1CN1CCC[C@H]1CO |  | 75.83 |
| Cc1nc(C2CCNCC2)cc(N(C)Cc2cc3cc(F)ccc3[nH]2)n1 |  | 63.01 |
| Clc1ccccc1C1(c2ccnc(-c3ccncc3)n2)CCNCC1 |  | 16.95 |
| O=C(c1ccc(-c2ccc(O)nc2)s1)N1CCSCC1 |  | 61.48 |
| Cc1c[nH]nc1C1CCN(C(=O)C2CCCC2)C1 (stereo not given) |  | 6.331 |
| CSc1ccc(CNC(=O)C(C)O)cc1 (stereo not given) | -1.798 |  |
| Cc1ccc(-c2cc(C(F)(F)F)nc(N3CCOCC3)n2)s1 |  | -3.229 |
| CCNCCCNCc1ccc2c(c1)n(C)c(=O)n2C | 0.7261 |  |
| Cc1[nH]/c(=N\C(=O)c2csc(NCC(C)C)n2)sc1C |  | 92.95 |
| Cc1ccc(CNC(=O)N2Cc3ccccc3C2)cn1 | -21.35 |  |
| CCOC(=O)C1(C(C)C)CCN(C(=O)c2cn[nH]c2)C1 (stereo not given) | -4.733 |  |
| COC(=O)c1ccc2c(-c3ccnc(NCCO)n3)c[nH]c2c1 |  | 29.45 |
| O=C(NCCO)Nc1nc2ccccc2s1 | 9.255 |  |

| SMILES | Percent Effect (50 µM) [%] | Percent Effect (10 µM) [%] |
| --- | --- | --- |
| CCCc1nc(NCCOC)c2c(n1)c(C)nn2CC |  | 57.71 |
| NC(=O)c1cc(N2CCCC2)nc2ccccc12 | 2.977 |  |
| O=C1CC[C@@H](CO)N1 | -0.2195 |  |
| CCN(CC)CCNC(=O)c1ccc(-n2ccc3ccccc32)s1 |  | 63.07 |
| CCNc1ncc2c(n1)CN(c1ccc(OC(F)(F)F)cc1)C2=O |  | 64.71 |
| CS(=O)(=O)Nc1nn(Cc2ccc(F)cc2)cc1Br |  | 62.42 |
| O=C1CC(C(=O)N2CCOC3(CCCC3)C2)CCN1 (stereo not given) | -8.974 |  |
| CCc1cc(=O)[nH]c(-c2ccc(NCCC(C)O)nc2)n1 (stereo not given) |  | 3.239 |
| Cn1c(C(C)(C)N)nc2ccccc21 | 4.322 |  |
| CCCc1nc(N2CCCCCC2)c2c(n1)c(C)nn2CC |  | 14.57 |
| COc1cc(NC(=O)CCN2CC(O)C2)cc(OC)c1 | -10.62 |  |
| CCN1CCCN(c2ccccn2)CC1 | 3.404 |  |
| CC(C)n1nc2c(cc1=O)CN(c1ncnc3ccccc13)CC2 |  | -24.89 |
| COc1ncccc1CNc1snc(Cl)c1C#N |  | 29.55 |
| CNCCCOC(C)C | -2.494 |  |
| C[C@H](N)c1ccc(F)cc1OC(F)F | 1.744 |  |
| CC(Cc1ccco1)NS(=O)(=O)N1CCCCC1 (stereo not given) |  | 0.1189 |
| O=C(N[C@@H]1CNC[C@H]1CO)C1CCC1 | -0.2309 |  |
| Cc1ccoc1C(=O)NC1CCN(Cc2cccc3ccccc23)CC1 |  | 53.31 |
| O=C(NCCCN1CCCC1=O)c1ccc(-n2ccc3ccccc32)s1 |  | 17.83 |
| Cn1cc(C(=O)NC2CC(C)(C)OC2(C)C)cn1 (stereo not given) | 6.396 |  |
| Cc1cc(C(=O)Nc2ccc3c(c2)CC(=O)N3)c(C)o1 | 62.73 |  |
| CN(C)c1cc(C2CCCN(C(=O)Cn3cc(Cl)cn3)C2)ccn1 (stereo not given) |  | 0.9748 |
| CCN1C[C@H](NC(=O)c2snnc2C(C)C)[C@@H](OC)C1 | 82.91 |  |
| COCCC1(CN2CCCC(C(N)=O)C2)CCC1 (stereo not given) | -0.683 |  |
